These results are taken from PubChem BioAssay (NCI).

What all share (assay): NCI-60 one-dose screen, 48 h (100 = growth as untreated, 0 = no growth, -100 = all killed)
Assay [1] relates to K-562 leukemia. The conditions noted are these: 10 µM unless noted.
Assay [2] relates to MALME-3M melanoma. The conditions noted are these: 10 µM unless noted.
Assay [3] has as its system SF-268 CNS. The following applies: 10 µM unless noted.
Assay [4] deals with SF-539 CNS. The conditions noted are these: 10 µM unless noted.
Assay [5] relates to UACC-257 melanoma. The conditions noted are these: 10 µM unless noted.
In assay [6] the test system is M14 melanoma. The conditions noted are these: 10 µM unless noted.
The test system of assay [7] is HCT-15 colon. The following applies: 10 µM unless noted.
For assay [8], the system named is HT29 colon. The conditions noted are these: 10 µM unless noted.
Assay [9] deals with SNB-75 CNS. The conditions noted are these: 10 µM unless noted.
For assay [10], the system named is U251 CNS. The conditions noted are these: 10 µM unless noted.
Assay [11] has as its system PC-3 prostate. The following applies: 10 µM unless noted.
The test system of assay [12] is LOX IMVI melanoma. The conditions noted are these: 10 µM unless noted.
Assay [13] relates to SK-MEL-28 melanoma. The following applies: 10 µM.
In assay [14] the test system is SK-MEL-2 melanoma. The following applies: 10 µM unless noted.
In assay [15] the test system is MDA-MB-231 breast. The following applies: 10 µM unless noted.
For assay [16], the system named is SNB-19 CNS. The following applies: 10 µM unless noted.
The subject of assay [17] is SK-MEL-5 melanoma. The following applies: 10 µM unless noted.
In assay [18] the test system is UACC-62 melanoma. The following applies: 10 µM unless noted.
Assay [19] concerns SF-295 CNS. The following applies: 10 µM unless noted.
Assay [20] has as its system RXF 393 renal. The conditions noted are these: 10 µM unless noted.

The panel holds about 83,000 compounds, 20% with a hit somewhere; the sample as a whole holds those more often.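 Percent growth is the endpoint: 0 to 100 indicates growth inhibition (40 means 60% inhibition), 0 means no net growth, and negative values indicate cell death.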 Unmarked numbers belong to inactive results. Activity calls are given as the source filed them. How the source made its calls: active means growth percent below 10; inactive means the rest.

In the case of `CCCCCCCCCCOC(=O)c1ccccc1C(=O)OCCCC`, the growth in assay [1] is 99.9%; in assay [2], 157%; in assay [3], 109%; in assay [4] it was 103%; in [5], 111%; in [6] it was 100%. In addition, the growth in assay [7] was 111%; in assay [8], 105%; in assay [9], 81.9%; in assay [10], 101%; in assay [11], 90.4%; in assay [12], 102%. In addition, the growth in assay [13] was 119%; in assay [14], 111%.
Consider `COc1nc2c(c(=O)n1C)N=C1c3ccccc3C(=O)C1C(c1ccccc1)N2` (configuration not stated), for which the growth is 74.8% in assay [1]; 83.2% in assay [2]; 89.2% in assay [15]; 85.3% in assay [3]; 93.7% in [4]; 96.7% in assay [5]. Further, the growth was 82.9% in [6]; 90.5% in assay [7]; 104% in assay [8]; 84.6% in assay [9]; 91.7% in assay [16]; 89.2% in assay [10]. For the same compound, the growth is 115% in assay [11]; 88.7% in [17]; 78.6% in assay [18]; 83.4% in assay [12]; 90.5% in assay [13]; 81.2% in [14].
On to `CN(O)c1nc(N(C)O)nc(N2CCOCC2)n1`, for which the growth in assay [1] is 9.56% (active); in [2], 48.5%; in assay [15] it was 56%; in [3], 29.3%; in assay [19] it was -30.2% (active); in assay [4], 38%. Moreover, the growth in assay [5] is 30%; in assay [6] it was 16%; in assay [7], 22.5%; in assay [8], 23.7%; in assay [9], 29.2%; in assay [16] it was 32.8%. Further, the growth in assay [10] is 31.5%; in assay [11] it was 58.9%; in assay [17] it was 34.2%; in assay [18] it was 29.1%; in assay [12], 25.4%; in assay [13], 61.1%. The growth in assay [14] is 62.6%.
For `O=C(NN1C(=O)CSC1c1ccc(Cl)cc1)c1[nH]c2ccc(F)cc2c1-c1ccccc1` (configuration not stated), the growth was 28.2% in assay [1]; 85.2% in [2]; 63.4% in assay [15]; 65.1% in assay [3]; 8.34% (active) in assay [19]; 78.8% in [4]. Also, the growth in assay [5] was 74.4%; in assay [6], 57.3%; in assay [7], 55.7%; in assay [8] it was 19.2%; in assay [9] it was 59.2%; in assay [16], 64.2%. Further, the growth was 49.6% in [10]; 42.7% in assay [11]; 75% in [17]; 48.7% in assay [18]; 60.9% in [12]; 101% in assay [13]. In [14], the growth is 49.3%.
Regarding `CC/C=C\C[C@H](O)C/C=C1/C(=O)C=C[C@@H]1C/C=C\CCCC(=O)OCCS(=O)(=O)c1ccccc1`, the growth in [1] is 7.77% (active); in assay [2], 63.7%; in assay [15], 40.2%; in assay [3], 42.6%; in assay [19], 100%; in [4], 59.9%. Moreover, the growth in assay [5] is 66.8%; in assay [7], 62%; in assay [8] it was 45.1%; in assay [9], 111%; in [16], 56.2%; in assay [10] it was 16.3%. The growth in [11] is 63.4%; in assay [18] it was 16.1%; in assay [12], -34.1% (active); in assay [13], 73.9%; in assay [14], 72%.
As to `CC(=O)SC1CC(=O)C=C2CCC3C4CCC(=O)OC4(C)CCC3C21C` (configuration not stated), the growth in assay [1] was 103%; in [2] it was 195%; in [3] it was 105%; in assay [4] it was 94.9%; in [5], 100%; in [6] it was 97.7%. The growth in [7] is 106%; in [8], 101%; in [9], 84.2%; in [10] it was 99.4%; in [11], 94%; in assay [12] it was 97.8%. The growth was 120% in assay [13] and 106% in assay [14].
For the compound `OC(c1ccccc1)c1nnc(SCc2ccccc2)n1Cc1ccccc1` (configuration not stated), the growth is 84.4% in assay [1]; 77.3% in assay [2]; 103% in assay [15]; 94.2% in [3]; 83.4% in assay [19]; 101% in [4]. The growth was 103% in assay [5]; 88% in assay [6]; 88.9% in assay [7]; 103% in assay [8]; 76.3% in [9]; 79.7% in [16]. The growth in assay [10] was 87.5%; in assay [11], 87.6%; in assay [17], 96.7%; in assay [18], 69.1%; in assay [12] it was 98.7%; in assay [13], 100%. Further, the growth in assay [14] is 84.3%.
`CCn1c(-c2nonc2Nc2ccc(OC)cc2)nc2ccccc21`: the growth in [1] was 118%; in assay [2], 120%; in assay [20], 120%; in assay [3], 110%; in assay [19] it was 132%; in assay [4], 107%. In addition, the growth in assay [5] is 104%; in assay [6] it was 104%; in assay [7] it was 97.7%; in assay [8], 102%; in assay [9], 91.6%; in [16], 111%. Moreover, the growth in assay [10] is 101%; in assay [11] it was 107%; in assay [17] it was 104%; in assay [18], 96.2%; in [12] it was 107%; in [13], 107%. Also, in assay [14], the growth is 105%.
`Nc1nc(N)c2c(n1)NC1(C=C(O)c3ccccc31)C1=C(N2)c2ccccc2C1=O` (configuration not stated): the growth was 95.5% in assay [1]; 108% in assay [2]; 107% in [15]; 104% in assay [3]; 109% in assay [19]; 109% in assay [4]. Besides, the growth in [5] is 120%; in [7], 112%; in assay [8], 125%; in assay [9], 169%; in assay [16], 103%; in assay [10], 103%. In addition, the growth in assay [11] was 107%; in assay [17], 108%; in assay [18], 110%; in assay [12], 94.3%; in [13], 108%; in [14] it was 112%.
